Pf growth 48h: Primary qHTS for delayed death inhibitors of the malarial parasite plastid, 48 hour incubation | P. falciparum luciferase growth in erythrocytes, 48 h | AID 504832, 2011 | Potency, µM (titrated, usually from 28.7 µM), inactives show top-dose activity change, negative = inhibition, actives largely listed as inhibitors | hit rate 5.9% among 310,000; also: potency is read from the fitted curve at half-maximal effect; % is scaled to controls: 0 for no effect and ±100 for the full control effect
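In quantitative HTS format, infected erythrocytes bearing luciferase-reporter parasites were treated for a single generation at 37 C. Luminescence after adding detection reagent served as the growth measure.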
Shiga toxin inh: A qHTS for Small Molecule Inhibitors of Shiga Toxin; AID 2315, 2010; hit rate 9.2% among 290,000; inhibition, % at 38.7 µM; Vero cells, Shiga toxin protein synthesis inhibition reporter; in the data active = inhibition mostly above about 28%, no sharp cut-off; inactive = mostly below about 43%; also: 0% is about no effect
Cycloheximide cs: Cycloheximide Counterscreen for Small Molecule Inhibitors of Shiga Toxin; AID 2314, 2010; max response, %; cell reporter, cycloheximide protein synthesis inhibition counterscreen; hit rate 12% among 300,000; in the data active = max response mostly above about 13%, no sharp cut-off; inactive = mostly below about 14%; also: read at 38.3 µM for the half of the compounds with a filed dose; 0% is about no effect
Pf growth 96h: Primary qHTS for delayed death inhibitors of the malarial parasite plastid, 96 hour incubation. P. falciparum luciferase reporter growth, 96 h. Potency, µM (titrated, usually from 28.7 µM), without a hit: at the top dose activity change, negative = inhibition, hits mostly inhibitors. hit rate 6.9% among 320,000. AID 504834, 2011; also: potency is read from the fitted curve at half-maximal effect; % is scaled to controls: 0 for no effect and ±100 for the full control effect
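Parasite growth measured via integrated firefly luciferase reporter in P. falciparum. Infected erythrocytes at 2% hematocrit, 0.05% parasitemia final were treated 96 hours at 37 C under 5% CO2, and luminescence was read.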
* marks the source's active call; other numbers are inactive results; i = inactive; ? = inconclusive; · = no result given; [ ] = dose if it differs, or a comment. Most compounds without a hit are left out; they make up all but 21% or so of the library. Unless noted, calls follow the shape of the dose curve; as a rule, active = well fitted inhibition curve with a large enough effect; inconclusive = small, poorly fitted or top-dose-only effect, or another doubt; inactive = no such curve, though single readings can be large or run the other way.

SMILES	Pf growth 48h	Shiga toxin inh	Cycloheximide cs	Pf growth 96h
COc1cccc(C2c3c(oc4ccc(Cl)cc4c3=O)C(=O)N2c2cc(C)on2)c1OC (stereo unspecified)	9%	13	-1	8.3µM*
Nc1ccccc1C(=O)Nc1cccc2ccccc12	150%	36*	35*	111%
CCOC(=O)c1c(S(=O)(=O)NC2CCN(C(=O)OCC)CC2)c(C)n(C)c1C	9%	6	-4	-8%
O=c1c2ccccc2ncn1-c1ccc2c(c1)OCCO2	254%	65*	32*	-11%
O=C(Nc1cccnc1)c1cc(-c2ccc(Cl)cc2Cl)on1	164%	63*	28*	34%
CC(C)(C)c1cc(/C=N/O)cc(C(C)(C)C)c1O	?	-11	-5	201%
O=c1cc(CN2CCN(c3cccc(Cl)c3)CC2)c2cc(O)c(-c3ccccc3)cc2o1	2.1µM*	1	-1	?
COc1ccc(C2CC2/C(=N/O)c2ccccc2)cc1 (stereo unspecified)	52%	45	31*	130%
COc1ccc(C(=S)NC2CCCCC2)cc1	53%	27	20*	41%
Cc1cc(N/N=C/c2ccc(O)c(C)c2O)nc(-c2ccccc2O)n1	5.9µM*	32	25*	?
NS(=O)(=O)c1ccc(NC(=O)c2cc(Cl)sc2Cl)cc1	20%	-4	-8	-28%
CCC(=O)Nc1nn(CC(C)C)c2nc3ccc(C)cc3cc12	?	-7	-7	?
Cc1ccc2nc(NC(=O)CCCC(=O)O)sc2c1	-39%[1.15 µM]	6	-3	?
CC(Sc1n[nH]c(N)n1)C(=O)C12CC3CC(CC(C3)C1)C2 (stereo unspecified)	·	6	2	0%
COc1cc(OC)c(OC)cc1CNC(=O)c1ccc(S(=O)(=O)N2CCCCC2)cc1	9.3µM*	·	·	5.2µM*
O=C(N/N=C/c1ccc(Cl)cc1Cl)c1n[nH]c2c1CCCC2	163%	67*	21*	81%
COc1ccc(-c2cn3c(C)c(C(=O)Nc4cc(NC(C)=O)ccc4OC)sc3n2)cc1	77%	6	1	?
O=C(O)CN(CCN(CC(=O)O)CC(=O)O)CCN(CC(=O)O)CC(=O)O	-19%	·	·	?
Cc1cc(-c2cc(-c3ccccc3)on2)nc(NC2CCCC2)n1	?	34*	21	?
CCN(CC)C(=O)N[C@@H]1C[C@@H]2c3cccc4[nH]cc(c34)C[C@H]2N(C)C1	?	·	·	9%
O=c1c2[nH]c3ccccc3c2ncn1Cc1ccco1	20%	16	2	0%
COc1ccc(NC(=S)N(CCc2c(C)[nH]c3ccc(C)cc23)Cc2cccs2)cc1	0%	6	-3	-96%
Cc1ccc(NC(=S)NC(=O)C2CC2)c(C)c1	26%	64*	34*	-28%
CCNc1nc(NCC)nc(-n2nc(C)cc2C)n1	4.1µM*	-9	-4	2.1µM*
COC(=O)C1C(=O)c2c([nH]c(C(=O)OC3CCCC3C)c2C)CC1C (stereo unspecified)	15%	67*	27*	19%
SMILES	Pf growth 48h	Shiga toxin inh	Cycloheximide cs	Pf growth 96h
Cc1ccc(-c2ccc(C(=O)Nc3ccccc3)o2)c2ccccc12	-9%	67*	36*	?
O=C(CCl)c1ccc(Oc2ccc(C(=O)CCl)cc2)cc1	?	·	·	-8%
Cc1ccc(C(C)C)c(OCC(=O)Nc2ccc3c(c2)nc(CN2CCCC2)n3C)c1	·	13	5	13µM*
Cc1ccc2c(C)c(C(=O)NCc3ccc(S(N)(=O)=O)cc3)oc2c1	-9%	-11	-3	12%
CCOC(=O)CC(NC(=O)CCc1c(C)nc2ncnn2c1C)c1ccc(C)cc1 (stereo unspecified)	12%	-3	-5	-19%
COc1cc(CNS(=O)(=O)c2ccc3c(c2)CC(C)N3C(C)=O)cc(OC)c1OC (stereo unspecified)	?	-8	7	5.9µM*
COc1ccc(CNC(=S)NC2CCCCC2)cc1	18%	7	14	?
Cc1csc(NC(=O)c2ccc3c(=O)n4c(nc3c2)CCCCC4)n1	197%	63*	27*	-5%
CCN(CC(=O)NCc1ccc(Cl)cc1)C(=O)CCc1ccccc1	-11%	-2	1	-3%
CCc1cc2c(=O)c(-c3ccc4c(c3)OCCO4)coc2cc1OS(C)(=O)=O	68%	79*	42*	27%
CC(C)C[C@H](NC(=O)c1[nH]cnc1C(=O)N[C@@H](C)c1ccccc1)C(=O)OCc1ccccc1	8.3µM*	2	8	5.9µM*
CCn1c(Sc2ccc(N)cc2Cl)nc2ccccc21	-5%	-13	-3	2%
O=C(NCc1ccco1)C(c1ccccc1)N(Cc1ccccc1)C(=O)Cn1nnc2ccccc21 (stereo unspecified)	-22%	40	18*	9.3µM*
Cc1ccc(S(=O)(=O)N2C(=O)CCC2C(=O)O/N=C(\N)c2ccccc2)cc1 (stereo unspecified)	?	-13	7	-7%
Cc1ccc(C)c(NC(=O)CN(C)C(=O)Cc2ccccc2)c1	-13%	-11	2	-34%
O=C(COC(=O)c1cc(S(=O)(=O)N2CCCCC2)ccc1N1CCOCC1)NCCc1ccc(F)cc1	?	3	-2	?
COc1ccc(C(=O)N2CCOC2CNC(=O)C(=O)NCCc2ccc(OC)c(OC)c2)cc1 (stereo unspecified)	?	-3	-3	-21%
COc1ccc(NC(=S)N(Cc2ccc(N(C)C)cc2)Cc2ccco2)cc1	3%	17	14*	0.66µM*
COc1ccc(C(=O)c2ccc(CC#N)s2)cc1	58%	68*	24*	24%
COc1cc(OC)cc(N(C(=O)c2ccco2)C(C(=O)NC2CCCC2)c2ccc(N(C)C)cc2)c1 (stereo unspecified)	12µM*	-11	1	?
CCc1cc(C(=O)c2ccc(OC)cc2)c(N)s1	3%	22	8	40%
COc1ccc(OCC(=O)N/N=C/C=C/c2ccccc2)cc1	21%	-6	9	17%
O=C(CO/N=C/c1ccc(OC(F)F)cc1)NC1CCCCCC1	-21%	-7	-2	1%
CCCCCn1c(=O)c(C(=O)NCc2ccncc2)c(O)c2ccccc21	1.7µM*	21	-1	69%
CC1CCCCC1NC(=S)NC(=O)c1ccccc1Br (stereo unspecified)	?	-4	8	?
CC(C)C(=O)OCC(=O)[C@@]12OC(C3CCCCC3)O[C@@H]1CC1C3CCC4=CC(=O)C=C[C@]4(C)C3[C@@H](O)C[C@@]12C (stereo partly specified)	0.67µM*	·	·	0.76µM*
Cc1ccc(OCC(=O)N2CCc3ccccc32)cc1	118%	84*	76*	100%
CCOCCCn1c(SCC(=O)Nc2ccc(NC(C)=O)cc2)nc2ccccc2c1=O	-13%	-7	-2	?

Screening data: PubChem, National Center for Advancing Translational Sciences (NCATS)
